PubChem BioAssay AID1159580 (chemical genetic matrix, 2015)
Among all 5,500 compounds or so, about 2,000 (36%) were called active. About 18% were inconclusive and are not listed. No stated cut-off is given here; in the data, active means normalized growth mostly below about 0.91 (no sharp cut-off); inconclusive means no clear call, values can overlap the other calls; inactive means mostly above about 0.92. This is one part of the list.

Assay: chemical genetic growth profiling, strain panel (AID 1159580);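 further: tested at 20 µM; growth read once vehicle control cultures reached saturation at 30 °C; 1 = growth at the plate median or of vehicle wells; lower values mean less growth of the strain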
Conditions: growth OD

Measured: normalized growth

CCOC(=O)c1c(C)cc(OC)cc1O
inactive: S. cerevisiae deletion strains, locus YJR075W, strain HOC1, hits give low values 0.936 | S. cerevisiae deletion strains, locus YKL009W, strain mrt4, hits give low values 0.939 | S. cerevisiae deletion strains, locus YKL068W, hits give low values 0.956 | S. cerevisiae deletion strains, locus YKL085W, strain MDH1 (second series), hits give low values 0.946 | S. cerevisiae deletion strains, locus YKL085W, strain MDH1, hits give low values 0.946 | S. cerevisiae deletion strains, locus YKL160W, strain elf1, hits give low values 0.976 | S. cerevisiae deletion strains, locus YKL190W, strain CNB1, hits give low values 0.996 | S. cerevisiae deletion strains, locus YKR026C, strain gcn3, hits give low values 0.951 | S. cerevisiae deletion strains, locus YKR091W, strain srl3, hits give low values 0.971 | S. cerevisiae deletion strains, locus YLL001W, strain dnm1, hits give low values 0.962 | S. cerevisiae deletion strains, locus YLL026W, hits give low values 0.965 | S. cerevisiae deletion strains, locus YLL041C, strain sdh2, hits give low values 0.96 | S. cerevisiae deletion strains, locus YLR027C, strain aat2, hits give low values 0.963 | S. cerevisiae deletion strains, locus YLR039C, strain RIC1, hits give low values 0.872 | S. cerevisiae deletion strains, locus YLR058C, strain SHM2, hits give low values 0.993 | S. cerevisiae deletion strains, locus YLR102C, strain apc9, hits give low values 0.946 | S. cerevisiae deletion strains, locus YLR221C, strain rsa3, hits give low values 0.949 | S. cerevisiae deletion strains, locus YLR258W, strain gsy2, hits give low values 0.964 | S. cerevisiae deletion strains, locus YLR262C, strain YPT6, hits give low values 0.928 | S. cerevisiae deletion strains, locus YLR268W, strain sec22, hits give low values 0.958 | S. cerevisiae deletion strains, locus YLR330W, strain CHS5, hits give low values 1.01 | S. cerevisiae deletion strains, locus YLR342W, strain FKS1 (second series), hits give low values 0.971 | S. cerevisiae deletion strains, locus YLR342W, strain FKS1, hits give low values 0.984 | S. cerevisiae deletion strains, locus YLR357W, strain rsc2, hits give low values 0.969 | S. cerevisiae deletion strains, locus YLR370C, strain arc18, hits give low values 0.981 | S. cerevisiae deletion strains, locus YLR371W, strain rom2, hits give low values 0.962 | S. cerevisiae deletion strains, locus YLR384C, strain iki3, hits give low values 0.972 | S. cerevisiae deletion strains, locus YLR418C, strain cdc73, hits give low values 0.891 | S. cerevisiae deletion strains, locus YML016C, strain PPZ1, hits give low values 0.988 | S. cerevisiae deletion strains, locus YML032C, strain rad52, hits give low values 0.91 | S. cerevisiae deletion strains, locus YML120C, strain ndi1, hits give low values 0.972 | S. cerevisiae deletion strains, locus YML124C, strain tub3, hits give low values 0.947 | S. cerevisiae deletion strains, locus YMR058W, strain fet3, hits give low values 0.968 | S. cerevisiae deletion strains, locus YMR078C, strain ctf18, hits give low values 0.926 | S. cerevisiae deletion strains, locus YMR125W, strain sto1, hits give low values 1 | S. cerevisiae deletion strains, locus YMR129W, hits give low values 0.977 | S. cerevisiae deletion strains, locus YMR205C, strain PFK2, hits give low values 0.887 | S. cerevisiae deletion strains, locus YMR223W, strain ubp8, hits give low values 0.924 | S. cerevisiae deletion strains, locus YMR231W, strain pep5, hits give low values 0.985 | S. cerevisiae deletion strains, locus YMR263W, strain SAP30, hits give low values 0.985 | S. cerevisiae deletion strains, locus YMR307W, strain GAS1, hits give low values 0.996 | S. cerevisiae deletion strains, locus YNL067W, strain RPL9B, hits give low values 0.99 | S. cerevisiae deletion strains, locus YNL128W, strain TEP1, hits give low values 1.01 | S. cerevisiae deletion strains, locus YNL153C, strain GIM3, hits give low values 0.989 | S. cerevisiae deletion strains, locus YNL183C, strain NPR1, hits give low values 0.872 | S. cerevisiae deletion strains, locus YNL209W, strain ssb2, hits give low values 0.992 | S. cerevisiae deletion strains, locus YNL233W, strain BNI4, hits give low values 0.98 | S. cerevisiae deletion strains, locus YNL248C, strain rpa49, hits give low values 0.936 | S. cerevisiae deletion strains, locus YNL250W, strain rad50, hits give low values 0.963 | S. cerevisiae deletion strains, locus YNL271C, strain bni1, hits give low values 0.949 | S. cerevisiae deletion strains, locus YNL298W, strain CLA4, hits give low values 0.965 | S. cerevisiae deletion strains, locus YNL322C, strain KRE1 (second series), hits give low values 0.952 | S. cerevisiae deletion strains, locus YNL322C, strain KRE1, hits give low values 0.989 | S. cerevisiae deletion strains, locus YNR049C, strain mso1, hits give low values 0.967 | S. cerevisiae deletion strains, locus YNR052C, strain pop2, hits give low values 0.976 | S. cerevisiae deletion strains, locus YOL006C, strain TOP1, hits give low values 0.77 | S. cerevisiae deletion strains, locus YOL012C, strain htz1 0.775 | S. cerevisiae deletion strains, locus YOL147C, strain pex11, hits give low values 0.947 | S. cerevisiae deletion strains, locus YOR001W, strain rrp6, hits give low values 0.974 | S. cerevisiae deletion strains, locus YOR061W, strain CKA2, hits give low values 1 | S. cerevisiae deletion strains, locus YOR069W, strain VPS5, hits give low values 0.989 | S. cerevisiae deletion strains, locus YOR070C, strain gyp1, hits give low values 0.963 | S. cerevisiae deletion strains, locus YOR080W, strain dia2, hits give low values 0.997 | S. cerevisiae deletion strains, locus YOR083W, strain WHI5, hits give low values 0.955 | S. cerevisiae deletion strains, locus YOR106W, strain vam3, hits give low values 0.936 | S. cerevisiae deletion strains, locus YOR136W, strain idh2, hits give low values 0.955 | S. cerevisiae deletion strains, locus YOR144C, strain elg1, hits give low values 0.957 | S. cerevisiae deletion strains, locus YOR231W, strain MKK1, hits give low values 0.924 | S. cerevisiae deletion strains, locus YOR265W, strain rbl2, hits give low values 0.962 | S. cerevisiae deletion strains, locus YOR290C, strain snf2, hits give low values 0.929 | S. cerevisiae deletion strains, locus YOR316C, strain cot1, hits give low values 0.964 | S. cerevisiae deletion strains, locus YPL051W, strain arl3, hits give low values 0.96 | S. cerevisiae deletion strains, locus YPL055C, strain LGE1, hits give low values 0.972 | S. cerevisiae deletion strains, locus YPL078C, strain atp4, hits give low values 0.932 | S. cerevisiae deletion strains, locus YPL106C, strain sse1, hits give low values 1.02 | S. cerevisiae deletion strains, locus YPL240C, strain hsp82, hits give low values 0.987 | S. cerevisiae deletion strains, locus YPL241C, strain CIN2, hits give low values 0.991 | S. cerevisiae deletion strains, locus YPL256C, strain CLN2, hits give low values 0.866 | S. cerevisiae deletion strains, locus YPR119W, strain clb2, hits give low values 0.933 | S. cerevisiae deletion strains, locus YPR141C, strain kar3, hits give low values 0.946 | S. cerevisiae deletion strains, locus YPR163C, strain tif3, hits give low values 0.957 | S. cerevisiae deletion strains, locus YPR167C, strain met16, hits give low values 0.96 | S. cerevisiae deletion strains, strain wtn01, hits give low values 0.928 | S. cerevisiae strains, strain wild type, hits give low values 0.978
active: S. cerevisiae deletion strains, locus YKR001C, strain vps1, hits give low values 0.842 | S. cerevisiae deletion strains, locus YLR113W, strain HOG1, hits give low values 0.835 | S. cerevisiae deletion strains, locus YLR262C, strain YPT6 (second series), hits give low values 0.731 | S. cerevisiae deletion strains, locus YLR320W, strain mms22, hits give low values 0.859 | S. cerevisiae deletion strains, locus YNL071W, strain lat1, hits give low values 0.795 | S. cerevisiae deletion strains, locus YNL307C, strain MCK1, hits give low values 0.734 | S. cerevisiae deletion strains, locus YOR184W, strain ser1, hits give low values 0.808 | S. cerevisiae deletion strains, locus YOR270C, strain vph1, hits give low values 0.727
